In all, about 16,000 sequences were measured (“rpm ratio (pull-down/input)”: median about 0.5, highest 2% from about 5.5 on). The list comes from a sample in which the highest values are over-represented; it also holds similar and randomly drawn sequences.

This assay has as its target T1, MBP-FoxP3dN (Mus musculus, UniProt Q99JB6 188-423).
T1 sequence: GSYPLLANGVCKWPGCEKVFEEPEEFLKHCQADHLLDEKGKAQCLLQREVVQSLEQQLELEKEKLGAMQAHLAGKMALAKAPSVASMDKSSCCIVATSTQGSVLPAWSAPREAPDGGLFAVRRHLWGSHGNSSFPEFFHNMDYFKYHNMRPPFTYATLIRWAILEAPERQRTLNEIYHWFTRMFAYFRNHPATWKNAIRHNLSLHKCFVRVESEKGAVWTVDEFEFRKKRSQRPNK
In words: PD-seq (MBP pull-down with sequencing); 20 mM Tris-HCl pH 7.5, 100 mM NaCl, 1.5 mM MgCl2, 0.4 uM protein, 0.1 uM dsDNA library, 30 min, room temperature, amylose pull-down; high values mean tight binding. The conditions noted are these: protein: recombinant; tags: His6-MBP; chain copies: 2; dsDNA, one strand shown. The essentials:
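Binding is reads-per-million enrichment of pull-down over input, with replicates pooled. It comes from 30 min room-temperature incubation in Tris pH 7.5 buffer with NaCl and MgCl2 of 0.4 µM His6-MBP-tagged, N-terminally truncated mouse FoxP3 or FoxP1 fragment from E. coli with 0.1 µM Klenow-filled degenerate double-stranded DNA library, followed by amylose resin capture, three washes and Illumina sequencing of the released DNA.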
On to “GATGATTGTTCTCCCAGCTGATGAATTTAGCTGTTCGAGTAAACAAATTTTCCTAATCTTTCTGTTCAAGCGCCATCTAC”, for which the binding signal was 1.7 RPM ratio (pull-down/input).

In the case of “GATGATTGTTCTCCCAGCTGATGAATTTTCTCGCTCGAGTAAACAAATTTTCCTAATCTTTCTGTTCAAGCGCCATCTAC”, the binding signal is 0.241 RPM ratio (pull-down/input).

Regarding “GATGATTGTTCTCCCAGCTGATGAATTGTCTGTATCGAGTAAACAAATTTTCCTAATCTTTCTGTTCAAGCGCCATCTAC”, the binding signal was 0.624 RPM ratio (pull-down/input).

Consider “GATGATTGTTCTCCCAGCTGATGAATTTGCATCATCGAGTAAACAAATTTTCCTAATCTTTCTGTTCAAGCGCCATCTAC”, for which the binding signal was 6.33 RPM ratio (pull-down/input).

As for “GATGATTGTTCTCCCAGCTGATGAATTCCTTTTATCGAGTAAACAAATTTTCCTAATCTTTCTGTTCAAGCGCCATCTAC”, the binding signal was 0.345 RPM ratio (pull-down/input).

“GATGATTGTTCTCCCAGCTGATGAATTCTTTGCGTCGAGTAAACAAATTTTCCTAATCTTTCTGTTCAAGCGCCATCTAC”: the binding signal was 0.489 RPM ratio (pull-down/input).

Take “GATGATTGTTCTCCCAGCTGATGAATTAAAGTGCTCGAGTAAACAAATTTTCCTAATCTTTCTGTTCAAGCGCCATCTAC”: the binding signal is 0.358 RPM ratio (pull-down/input).

As to “GATGATTGTTCTCCCAGCTGATGAATTGTGCCTCTCGAGTAAACAAATTTTCCTAATCTTTCTGTTCAAGCGCCATCTAC”, the binding signal was 6.79 RPM ratio (pull-down/input).

As to “GATGATTGTTCTCCCAGCTGATGAATTTTGTGTCTCGAGTAAACAAATTTTCCTAATCTTTCTGTTCAAGCGCCATCTAC”, the binding signal is 4.27 RPM ratio (pull-down/input).

On to “GATGATTGTTCTCCCAGCTGATGAATTGTTTGCTTCGAGTAAACAAATTTTCCTAATCTTTCTGTTCAAGCGCCATCTAC”, for which the binding signal was 6.19 RPM ratio (pull-down/input).

For “GATGATTGTTCTCCCAGCTGATGAATTACTGTTCTCGAGTAAACAAATTTTCCTAATCTTTCTGTTCAAGCGCCATCTAC”, the binding signal was 0.662 RPM ratio (pull-down/input).

As for “GATGATTGTTCTCCCAGCTGATGAATTAGGCGCCTCGAGTAAACAAATTTTCCTAATCTTTCTGTTCAAGCGCCATCTAC”, the binding signal is 1.35 RPM ratio (pull-down/input).

With “GATGATTGTTCTCCCAGCTGATGAATTTCTTAGCTCGAGTAAACAAATTTTCCTAATCTTTCTGTTCAAGCGCCATCTAC”, the binding signal was 0.342 RPM ratio (pull-down/input).

Turning to “GATGATTGTTCTCCCAGCTGATGAATTATTGTTTTCGAGTAAACAAATTTTCCTAATCTTTCTGTTCAAGCGCCATCTAC”, the binding signal is 3.7 RPM ratio (pull-down/input).

With “GATGATTGTTCTCCCAGCTGATGAATTTGGTCCGTCGAGTAAACAAATTTTCCTAATCTTTCTGTTCAAGCGCCATCTAC”, the binding signal is 0.363 RPM ratio (pull-down/input).

As for “GATGATTGTTCTCCCAGCTGATGAATTAGTTTGTTCGAGTAAACAAATTTTCCTAATCTTTCTGTTCAAGCGCCATCTAC”, the binding signal was 6.22 RPM ratio (pull-down/input).

For “GATGATTGTTCTCCCAGCTGATGAATTTGGCGGCTCGAGTAAACAAATTTTCCTAATCTTTCTGTTCAAGCGCCATCTAC”, the binding signal was 0.668 RPM ratio (pull-down/input).

“GATGATTGTTCTCCCAGCTGATGAATTTTTCTACTCGAGTAAACAAATTTTCCTAATCTTTCTGTTCAAGCGCCATCTAC”: the binding signal is 0.279 RPM ratio (pull-down/input).

As for “GATGATTGTTCTCCCAGCTGATGAATTGGATTTATCGAGTAAACAAATTTTCCTAATCTTTCTGTTCAAGCGCCATCTAC”, the binding signal is 1.47 RPM ratio (pull-down/input).

In the case of “GATGATTGTTCTCCCAGCTGATGAATTCGAGTTTTCGAGTAAACAAATTTTCCTAATCTTTCTGTTCAAGCGCCATCTAC”, the binding signal was 0.651 RPM ratio (pull-down/input).

Regarding “GATGATTGTTCTCCCAGCTGATGAATTACCGCATTCGAGTAAACAAATTTTCCTAATCTTTCTGTTCAAGCGCCATCTAC”, the binding signal was 5.89 RPM ratio (pull-down/input).

On to “GATGATTGTTCTCCCAGCTGATGAATTTTGTTATTCGAGTAAACAAATTTTCCTAATCTTTCTGTTCAAGCGCCATCTAC”, for which the binding signal was 7.33 RPM ratio (pull-down/input).

In the case of “GATGATTGTTCTCCCAGCTGATGAATTACTGATTTCGAGTAAACAAATTTTCCTAATCTTTCTGTTCAAGCGCCATCTAC”, the binding signal is 0.523 RPM ratio (pull-down/input).

On to “GATGATTGTTCTCCCAGCTGATGAATTGCGCATCTCGAGTAAACAAATTTTCCTAATCTTTCTGTTCAAGCGCCATCTAC”, for which the binding signal was 8.03 RPM ratio (pull-down/input).

Take “GATGATTGTTCTCCCAGCTGATGAATTCGTATCGTCGAGTAAACAAATTTTCCTAATCTTTCTGTTCAAGCGCCATCTAC”: the binding signal was 1.53 RPM ratio (pull-down/input).

On to “GATGATTGTTCTCCCAGCTGATGAATTTCTACCGTCGAGTAAACAAATTTTCCTAATCTTTCTGTTCAAGCGCCATCTAC”, for which the binding signal was 0.222 RPM ratio (pull-down/input).

In the case of “GATGATTGTTCTCCCAGCTGATGAATTCTTTGCCTCGAGTAAACAAATTTTCCTAATCTTTCTGTTCAAGCGCCATCTAC”, the binding signal was 0.403 RPM ratio (pull-down/input).

For the sequence “GATGATTGTTCTCCCAGCTGATGAATTTCGCCATTCGAGTAAACAAATTTTCCTAATCTTTCTGTTCAAGCGCCATCTAC”, the binding signal is 5.04 RPM ratio (pull-down/input).

For “GATGATTGTTCTCCCAGCTGATGAATTCAGCGCCTCGAGTAAACAAATTTTCCTAATCTTTCTGTTCAAGCGCCATCTAC”, the binding signal is 1.17 RPM ratio (pull-down/input).

With “GATGATTGTTCTCCCAGCTGATGAATTGCTCTTGTCGAGTAAACAAATTTTCCTAATCTTTCTGTTCAAGCGCCATCTAC”, the binding signal is 0.594 RPM ratio (pull-down/input).

On to “GATGATTGTTCTCCCAGCTGATGAATTGTGAGGCTCGAGTAAACAAATTTTCCTAATCTTTCTGTTCAAGCGCCATCTAC”, for which the binding signal was 0.816 RPM ratio (pull-down/input).

For the origin of these results see article PMC12820563, “FoxP3 forms a head-to-head dimer in vivo and stabilizes its multimerization on adjacent microsatellites”.
